Assay results published in publication PMC8384837, “Expanding the binding specificity for RNA recognition by a PUF domain”.

target: PUM1 PUF domain R4-ARG (Homo sapiens, UniProt Q14671 828-1176, N971A;H972R;Q975G); assay: yeast three-hybrid, YBZ-1, SC-Leu-His + 0.5 mM 3-AT, 4 days; details: tags: N-Gal4 AD-HA kept; label: inside an RPR1-promoter hybrid RNA with tandem MS2 sites; ssRNA
Outline: (§1)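 Pumilio-1 PUF domain libraries, randomized (NNK) at the three base-contacting residues of each repeat, were co-expressed with matching RNA elements from a centromeric plasmid in strain YBZ-1 (LexA–MS2 coat fusion, HIS3 reporter). Transformants were plated on SC-Leu (input) and SC-Leu-His + 0.5 mM 3-AT (selection) for four days, and repeat regions were PCR-amplified and Illumina-sequenced. The interaction score is the log2 change in variant frequency from input to selection, with pseudocount 1 where absent.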

Chain of PUM1 PUF domain R4-ARG (Q14671 828-1176 N971A/H972R/Q975G): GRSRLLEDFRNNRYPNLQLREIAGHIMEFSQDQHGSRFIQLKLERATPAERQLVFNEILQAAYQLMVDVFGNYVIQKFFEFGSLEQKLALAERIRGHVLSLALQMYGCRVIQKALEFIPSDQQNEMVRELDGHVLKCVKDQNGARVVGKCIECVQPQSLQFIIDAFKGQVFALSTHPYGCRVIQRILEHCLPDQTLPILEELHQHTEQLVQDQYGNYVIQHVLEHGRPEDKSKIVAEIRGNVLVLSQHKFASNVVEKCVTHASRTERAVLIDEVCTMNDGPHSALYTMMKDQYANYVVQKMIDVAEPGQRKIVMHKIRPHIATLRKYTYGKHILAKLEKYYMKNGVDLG

Going from “GGCUAGAACUAGUGGAUCCCCCGGCGCCCGGCGGCUCGAGCCCGGGUAAGUGUAAAUAGUCUGCAUGCCGCCGGGCGCCAUGCCUGCAGGUCGACUCUAGAAAACAUG” to “GGCUAGAACUAGUGGAUCCCCCGGCGCCCGGCGGCUCGAGCCCGGGUAAGUGUACAUAGUCUGCAUGCCGCCGGGCGCCAUGCCUGCAGGUCGACUCUAGAAAACAUG”, the binding signal falls from 4.57 log2 enrichment (interaction score) to 1.86 log2 enrichment (interaction score).

For “GGCUAGAACUAGUGGAUCCCCCGGCGCCCGGCGGCUCGAGCCCGGGUAAGUGUAUAUAGUCUGCAUGCCGCCGGGCGCCAUGCCUGCAGGUCGACUCUAGAAAACAUG”, the binding signal was 1.79 log2 enrichment (interaction score).

target: PUM1 PUF domain R4-NPG (Homo sapiens, UniProt Q14671 828-1176, H972P;Q975G); assay: as above; details: tags: N-Gal4 AD-HA kept; label: inside an RPR1-promoter hybrid RNA with tandem MS2 sites; ssRNA
Sequence (Q14671 828-1176 H972P/Q975G): as the sequence (Q14671 828-1176 N971A/H972R/Q975G) above, with A144N, R145P counted along it
Outline: as §1

First: GGCUAGAACUAGUGGAUCCCCCGGCGCCCGGCGGCUCGAGCCCGGGUAAGUGUAAAUAGUCUGCAUGCCGCCGGGCGCCAUGCCUGCAGGUCGACUCUAGAAAACAUG
Second: GGCUAGAACUAGUGGAUCCCCCGGCGCCCGGCGGCUCGAGCCCGGGUAAGUGUACAUAGUCUGCAUGCCGCCGGGCGCCAUGCCUGCAGGUCGACUCUAGAAAACAUG
The binding signal of the first is higher: 2.63 log2 enrichment (interaction score) for the first, 1.42 log2 enrichment (interaction score) for the second.

“GGCUAGAACUAGUGGAUCCCCCGGCGCCCGGCGGCUCGAGCCCGGGUAAGUGUAUAUAGUCUGCAUGCCGCCGGGCGCCAUGCCUGCAGGUCGACUCUAGAAAACAUG” was tested, and the binding signal was 3.81 log2 enrichment (interaction score).
